CRE Fsk mod: alters forskolin-stimulated CRE reporter signaling in CHO cells. CHO CRE-bla reporter (cAMP response element driving beta-lactamase), forskolin EC10, beta-lactamase ratio. AID 662. Potency, µM (doses to about 38.2 µM), inactives show at the top dose activity change, negative = inhibition, most hits filed as activators. actives 2.5% (n = 71,000); active = well fitted activation curve with a large enough effect in the signal ratio, with a control signal flat, not every such curve was filed as active; inconclusive = small, poorly fitted or top-dose-only effect, or effect the other way, or a change in a side signal; the % refers to the signal ratio; note: % of control where 0% means no effect
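Modulation of forskolin-driven signalling is measured in CHO cells carrying a CRE-controlled beta-lactamase reporter. Cells are stimulated with EC10 NKH 477 in the presence of titrated compound for 3 h at 37 °C, then loaded with CCF4 for 2 h at room temperature.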
ALOX15 inhib: inhibitors of human 15-lipoxygenase (ALOX15); purified 15hLO-1, xylenol orange hydroperoxide absorbance; Potency, µM (titrated, usually from 57.1 µM), for inactives: at the highest dose activity change, negative = inhibition, usual class: inhibitors; actives 1.4% (n = 74,000); AID 887; note: % is set by controls: 0 for no effect and ±100 for the full control effect; nearly all actives have a fitted effect of over 55% in size
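Hydroperoxide formed from arachidonic acid (50 uM) by purified human 15hLO-1 (40 nM) oxidizes ferrous iron, and the ferric-xylenol orange complex is read at 573 versus 405 nm. Compounds were preincubated 15 min; reaction ran 6 min at room temperature.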
Tau filament bind: binds recombinant human tau filaments. P10636. recombinant tau filaments, thioflavin S fluorescence, 15 h; filaments grown with octadecylsulfate alongside compound. AID 596. Potency, µM (doses to about 57.1 µM), inactives show at the top dose activity change, negative = inhibition. actives 2% (n = 71,000);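 note: % is set by controls: 0 for no effect and ±100 for the full control effect; actives lower thioflavin S fluorescence by blocking filaments or displacing dye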
Target sequence (P10636 whole entry, looked up): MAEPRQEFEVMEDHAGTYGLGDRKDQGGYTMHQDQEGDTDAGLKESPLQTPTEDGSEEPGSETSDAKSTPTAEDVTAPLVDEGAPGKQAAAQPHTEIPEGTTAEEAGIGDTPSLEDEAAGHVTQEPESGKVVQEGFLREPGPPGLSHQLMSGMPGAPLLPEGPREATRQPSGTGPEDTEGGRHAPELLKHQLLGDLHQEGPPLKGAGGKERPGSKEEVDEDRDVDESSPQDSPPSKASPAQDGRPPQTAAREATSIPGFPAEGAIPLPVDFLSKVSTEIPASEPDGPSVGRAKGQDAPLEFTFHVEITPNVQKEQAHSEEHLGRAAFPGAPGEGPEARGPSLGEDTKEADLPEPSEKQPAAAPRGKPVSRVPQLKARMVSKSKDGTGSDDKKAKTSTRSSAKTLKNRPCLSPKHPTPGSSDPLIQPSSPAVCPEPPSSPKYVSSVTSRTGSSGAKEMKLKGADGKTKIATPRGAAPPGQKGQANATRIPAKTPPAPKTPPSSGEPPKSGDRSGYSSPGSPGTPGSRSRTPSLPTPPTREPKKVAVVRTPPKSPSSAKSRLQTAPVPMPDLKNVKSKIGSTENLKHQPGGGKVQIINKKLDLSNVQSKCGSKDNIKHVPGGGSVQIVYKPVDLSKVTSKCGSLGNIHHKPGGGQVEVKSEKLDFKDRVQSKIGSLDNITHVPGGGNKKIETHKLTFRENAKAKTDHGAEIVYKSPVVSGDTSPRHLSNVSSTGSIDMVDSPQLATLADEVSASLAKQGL
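Recombinant tau protein (human, 1 uM final) plus 30 uM ODS in HEPES pH 7.4 with NaCl, DTT and thioflavine S. Compound present from the start; fluorescence at 510 nm after 15 h, 37 C.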
Hsp90 Hop PPI: changes Hsp90-Hop TPR2A binding signal, up or down; AlphaScreen TPR2A-His6 binding biotin-Hsp90 C-terminal peptide; Potency, µM (titrated, usually from 57 µM), without a hit: at the highest dose activity change, negative = inhibition; actives 0.44% (n = 71,000); AID 595; active = well fitted curve in either direction with a large enough effect; inconclusive = small, poorly fitted or top-dose-only effect, or another doubt; note: % is set by controls: 0 for no effect and ±100 for the full control effect
IkB sig inh: suppresses IkB signaling in ABC-DLBCL reporter cells. ABC-DLBCL IkBa-CBG/CBR dual luciferase ratio, 4 h; response scale: scaled: untreated 0%, proteasome inhibitor 100%. Potency, µM (highest dose often 57.1 µM), without a hit: top-dose IkBa stabilization activation. actives 0.04% (n = 110,000); active = well fitted curve in the direction sought with a large enough effect in the signal ratio, not every such curve was filed as active; inconclusive = small, poorly fitted or top-dose-only effect, or a change in a side signal; the % refers to the signal ratio;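 note: the direction sought is a rising ratio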
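Luminescence ratio of IκBα-fused green versus native red beetle luciferase in OCI-Ly3 cells, 4 h post-doxycycline with compound; red signal alone, scaled from basal (0%) to zero light (-100%), flagged nonspecific or cytotoxic effects.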
* marks the source's active call; other numbers are inactive results; ? = inconclusive; nt = no result shown; [ ] = dose if it differs, or a comment. Only some compounds are listed: those with a hit (about 3.6% of all), similar ones and a draw of the others. Unless noted, calls come from the whole dose curve; as a rule, active = well fitted curve in the direction sought with a large enough effect; inconclusive = small, poorly fitted or top-dose-only effect, or another doubt; inactive = no such curve, though single readings can be large; an effect the other way counts as inactive or inconclusive. Potency is the fitted concentration of half-maximal effect.

SMILES	CRE Fsk mod	ALOX15 inhib	Tau filament bind	Hsp90 Hop PPI	IkB sig inh
CC(C)CC(C(=O)Nc1ccc2c(c1)OCCO2)N1C(=O)c2ccccc2C1=O (stereo unspecified)	-4%	-5%	-6%	1%	2%
CC(C)(C)c1ccc(C(=O)NCC(c2cccnc2)N2CCc3ccccc3C2)cc1 (stereo unspecified)	nt	nt	nt	nt	-3%
O=C(CSCc1nc2ccccc2[nH]1)N1CCN(c2ccc(F)cc2)CC1	-18%	9%	20µM*	0%	?
CC(C)(C)c1ccc(O)c(O)c1	?	4µM*	3%	-10%	?
N#Cc1c(NC(=O)c2ccncc2)sc2c1CCC2	-5%	?	16µM*	-19%	-1%
COc1cc(OC)cc(C(=O)Nc2nc(-c3nnn(-c4ccc(F)c(Cl)c4)c3C)ns2)c1	nt	nt	nt	nt	-4%
CN(C)Cc1ccccc1-c1cc(-n2ccnc2)ncn1	?	13µM*	-3%	-10%	-3%[11.4 µM]
COc1ccc(NC(=O)CSc2nc3nc(C)c(Cc4ccc(C)cc4)c(C)n3n2)cc1OC	nt	nt	nt	nt	-1%
COc1ccc(/C=C\C(=O)Nc2ccccc2C(=O)O)cc1OC	-11%	-23%[25.6 µM]	-17%	-1%	?
Cc1ccc(NC(=O)CCN2C(=O)c3ccccc3Sc3ncccc32)c(Cl)c1	nt	nt	nt	nt	2%
COc1ccccc1-c1noc(-c2ccc(NCC3CCCO3)c([N+](=O)[O-])c2)n1 (stereo unspecified)	nt	nt	nt	nt	1%
CN1CCN(C(=S)c2ccc(N(C)C)cc2)CC1	1%	-10%	1%	-1%	-1%
OCCCCNc1cccc2ccccc12	2%	-13%	25µM*	-7%	14%
COc1cccc(Cn2c(=O)c(-c3cccs3)nc3cnc(OC)nc32)c1	?	-15%	-8%	15%	1%[11.4 µM]
CCOCCCNC(=O)c1cc2c(-c3ccc(Cl)cc3)nn(C)c2s1	2µM*	-18%	399%	-3%[2.3 µM]	4%
O=c1cnc2cnc(Oc3cccc(Cl)c3)nc2n1Cc1ccc(F)cc1	-3%	-23%	16µM*	-3%	-1%[11.4 µM]
COc1cc(C(Nc2ccccn2)c2ccc3ccc(C)nc3c2O)cc(OC)c1O (stereo unspecified)	?	13µM*	13µM*	?	?
Cc1ccc(NC(=O)Cn2cccc2)cc1C	5%	9%	4%	-7%	0%
COCCn1c(=O)c(-c2cc(F)cc(F)c2)nc2cnc(Oc3ccccc3)nc21	-2%	-10%	?	-5%	7%[11.4 µM]
c1ccc2nc3[nH]cnc3nc2c1	6%	5%	8%	1%	0%
COCCn1c(SCc2ccc(C(=O)OC)o2)nc2cc(Cl)ccc2c1=O	5µM*	-10%	22%	21%	?
CCOC(=O)c1cnc(-n2nc(C)cc2C)nc1NCc1ccccc1	-6%	25%	178%	-25%	?
O=C(Nc1ccc2c(c1)OCO2)C1Cc2ccccc2CN1S(=O)(=O)c1cccs1 (stereo unspecified)	?	?	25µM*	-7%	?
COc1ccc(-c2ncc3ccccn23)cc1	2%	-5%	20µM*	-26%	2%
CCC#CCOCC(=O)Nc1ccccc1	5%	nt	3%	-4%	nt
SMILES	CRE Fsk mod	ALOX15 inhib	Tau filament bind	Hsp90 Hop PPI	IkB sig inh
CCOc1cccc(C=Nc2cc(C)cc(C)c2O)c1O	?	10µM*	?	-7%	?
N#CC(C(=O)OCc1ccccc1)c1nc2ccccc2nc1N1CCOCC1 (stereo unspecified)	?	-16%	2µM*	-6%	8%
O=C(Nc1nnc(COc2ccc(Cl)cc2)s1)C1CCCO1 (stereo unspecified)	2%	7.9µM*	-13%	0%	-5%
COc1cc(C2CC(=O)N3CN(c4ccccc4C)CSC3=C2C#N)cc(OC)c1OC (stereo unspecified)	5%	4µM*	-3%	-6%	11%
COc1ccc(CN2C(=O)C3C4C=CC(C4)C3C2=O)cc1 (stereo unspecified)	-5%	14%	-7%	0%	0%
Cc1sc2c(c1C)c(=O)n(-c1cccc(C(F)(F)F)c1)c(=O)n2Cc1ccc(F)cc1	nt	nt	nt	nt	-1%
CCCn1c(-c2ccc(F)cc2)nc2c(NCC(C)(C)CN(C)C)nc(C)nc21	11%	13µM*	-8%	-5%	nt
Cn1c(=N)c(S(=O)(=O)c2ccccc2)cc2c(=O)n3ccccc3nc21	2µM*	-9%	-15%	-4%	0%
CC(=O)Nc1ccc(NC(=O)C2CCCN2S(=O)(=O)c2ccc3c(c2)CCCC(=O)N3)cc1 (stereo unspecified)	nt	nt	nt	nt	0%
O=C(OCc1nnc(-c2ccc(Cl)cc2)o1)c1ccncc1	-3%	4%	-17%	-1%	1%
Cc1ccc(C(=O)N2CCC(N3CCN(Cc4ccc(F)cc4)C(=O)C3=O)CC2)cc1	nt	nt	nt	nt	-1%
Cc1nc(SCC(=O)Nc2ccc(C)c(F)c2)c2oc3ccccc3c2n1	0.63µM*	-5%	-10%	-3%	-2%
O=c1c(-c2cc(F)cc(F)c2)nc2cncnc2n1Cc1ccccc1Cl	?	5%	?	-11%	2%[11.4 µM]
COc1cccc(NC(=O)Nc2cccs2)c1	-25%	20µM*	-9%	-22%	4%
Cc1cc(NS(=O)(=O)c2ccc(NC(=O)Cc3cccs3)cc2)no1	-7%	4%	19%	-3%	1%
COc1ccc(-c2c(C)nn3c(C(F)(F)F)cc(-c4ccccc4)nc23)cc1	nt	nt	nt	nt	0%
O=C(CSCc1nc2ccccc2[nH]1)N1CCN(c2cccc(Cl)c2)CC1	-25%	9%	-10%	-6%	?
CC1N(C)c2cc(NC(=O)c3ccco3)ccc2C1(C)C (stereo unspecified)	-1%	-15%	20µM*	-12%	?
Cc1cccc(C)c1N1C(=O)c2ccccc2C1=O	8%	5%	4%	0%	0%
CCOC(=O)C1=C(CN2CCN(c3cccc(Cl)c3)CC2)NC(=O)NC1c1ccc(Cl)cc1 (stereo unspecified)	nt	nt	nt	nt	-2%
COc1ccccc1CNc1ccc(N2CCCCC2)cc1	-1%	16µM*	10µM*	?	?
COc1cc(-c2nnc3sc(-c4ccncc4)nn23)cc(OC)c1OC	2µM*	-5%	-21%	-7%	0%
COc1ccc2nc(SCc3nc(N)nc(Nc4ccccc4)n3)[nH]c2c1	2µM*	-3%	-4%	-7%	?

Bioassay records (PubChem)
